# From the supplement of paper PMC6555819
# Columns and labels:
# Assay in all cases: PBM binding z-score (relative to random genomic background probes); higher = stronger binding; sequences stand for … in GC…GCGATTGACAGCGTAGAATGAAGG
# [1] = test system: FXR:RXRa (NR concentration 270 nM, RXRa partner concentration 90 nM)
# In short: (§1)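 Probes were double-stranded and carried 34-nt variable regions with direct-repeat seeds, single-nucleotide variants, half-site ablations and random human genomic background sequences, printed on custom Agilent 4×180K protein-binding microarrays. Arrays were incubated 1 h with ligand-free nuclear receptor dimers in PBS pH 7.4, 2% milk, 0.02% Triton X-100, 1 mM DTT, 0.2 mg/mL BSA and 0.4 mg/ml salmon testes DNA. Antibodies against each partner (one per run) detected binding, and scanned fluorescence was regression-normalized. Binding z-scores use the random background probes as reference.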
# [2] = test system: LXRa:RXRa (NR concentration 270 nM, RXRa partner concentration 90 nM)
# In short: as §1
# [3] = test system: LXRa homodimer (NR concentration 270 nM)
# In short: as §1
# [4] = test system: LXRb:RXRa (NR concentration 270 nM, RXRa partner concentration 90 nM)
# In short: as §1
# [5] = test system: LXRb homodimer (NR concentration 270 nM)
# In short: as §1
# [6] = test system: PPARa:RXRa (NR concentration 270 nM, RXRa partner concentration 90 nM)
# In short: as §1
# [7] = test system: PPARg:RXRa (NR concentration 180 nM, RXRa partner concentration 90 nM)
# In short: as §1
# [8] = test system: PPARg:RXRa 270nM:90nM, anti-RXR (NR concentration 270 nM, RXRa partner concentration 90 nM)
# In short: as §1
# [9] = test system: PPARg:RXRa 30nM:10nM, anti-RXR (NR concentration 30 nM, RXRa partner concentration 10 nM)
# In short: as §1
# [10] = test system: PPARg:RXRa 90nM:30nM, anti-RXR (NR concentration 90 nM, RXRa partner concentration 30 nM)
# In short: as §1
Sequence,PBM binding z-score [1],PBM binding z-score [2],PBM binding z-score [3],PBM binding z-score [4],PBM binding z-score [5],PBM binding z-score [6],PBM binding z-score [7],PBM binding z-score [8],PBM binding z-score [9],PBM binding z-score [10]
ATATGTAGGTTAGGGTCATTCGGAAAGTAGGGAA,5.03,4.43,1.22,4.4,1.67,5.83,7.56,6.42,4.48,6.36
TTACCAAGGTGAAAGGTCGTTGAAGCACGCCTTG,4.16,3.41,0.16,2.97,-0.616,5.82,9.24,8.52,7.08,9.79
AGTCAAAGTTCAGGACGAGGTCACGTAAAGCACG,6.35,5.87,4.71,4.87,0.736,5.46,6.17,6.26,2.76,4.97
ATCGAATGGTCGAAGGTGAGTATACCCACCCGAA,-0.229,-0.228,-0.451,-0.362,-0.158,0.153,1.07,1.34,0.48,1.31
GCTGCTAGGTCAACTGATGGTGAGCTAAAGCTCG,4.47,2.63,-0.169,1.71,-0.179,3.57,2.57,3.02,0.564,2.06
CGTCCAAGGTCAAGCTCAGTGAAAGAGACTCGAA,7.44,5.54,0.428,3.91,0.539,5.75,5.25,5.77,1.89,4.21
ATATTTAGGTTAGGGTCATTCAGAAAGTAGGGAA,4.69,4.1,1.88,4.8,3.1,5.27,6.6,5.63,3.17,5.27
CCTTACGGGTCACTCTAGGTTATAGCATCGGAGT,5.09,7.69,1.83,5.58,0.329,4.68,3.33,3.69,1.3,2.76
CGTCCGAGGTCAAAGGTCAGTGAAGAGATGACGG,8.25,7.31,3.51,7.09,2.24,7.17,11.3,9.76,8.58,11.5
CGAACTAGGTCAAAGGACAGTGATAGGCGACGTA,3.8,2.62,0.0431,1.64,-0.0452,5.27,10.2,8.27,8.49,9.35
CGTCCAAGGTCAAGGGCAGTGAAAGAGACTCGAA,7.12,4.83,0.283,3.68,0.0141,5.93,5.48,5.38,1.76,4.07
CGAACTATGTCAAAGGACAGTGAAAGGCGACGTA,0.0509,0.00479,-0.268,-0.115,-0.346,2.68,5.1,5.42,4.42,5.74
CGAACTAGGTCACCAGGACAATGAAGAGGTTGGA,3.54,2.55,0.00967,1.74,0.0583,5.41,8.69,6.83,4.53,6.43
CGAACTAGGTCAAAGGACAATGAAAGGCGACGTA,3.98,2.65,0.155,1.92,-0.0883,5.61,10.3,8.49,8.29,9.41
ATATGTACGTTAGGGTCATTCAGAAAGTAGGGAA,4.38,3.61,0.485,3.96,1.15,4.77,2.68,2.97,1.27,2.07
CGTACTAGGTCACCAGGACAGTGAAGAGGTTGGA,3.85,2.7,0.154,2.01,-0.0806,4.67,7.91,6.32,3.8,5.83
CCTAGTTGGTCAGGAGGTCACATACCGGATATGA,3.32,3.13,1.66,3.16,0.594,3.7,3.11,3.14,1.32,2.95
CGTCAACGTTCAACTAAGGTAACGTAAAGCACGC,0.828,0.246,0.102,0.277,0.346,0.566,0.682,0.178,-0.166,-0.0957
CCTACTGGGCCACGAAAGGTAATTGATTCAGTGA,-0.128,-0.227,-0.337,-0.403,-0.777,1.1,1.63,1.38,-0.0637,0.669
CGAACTCGGTCAAAGGACAGTGAAAGGCGACGTA,0.719,0.857,-0.21,-0.0802,-0.824,2.68,5.06,5.39,3.97,5.3
ATATGCAGGTTAGGGTCATTCAGAAAGTAGGGAA,4.84,4.25,0.906,4.2,0.909,5.12,4.09,4.1,1.99,3.4
CCTACTGGGGCACGAAAGGTCATTGATTCAGTGA,4.09,5.15,4.81,4.57,0.0561,4.99,6.01,5.54,2.79,4.75
TGAATGAAGTTAAAGATCAGGGAACGTGGCGTCG,-0.402,-0.168,-0.348,-0.389,-0.518,0.212,0.843,1.61,0.713,1.3
AGAATGAGGTTATACGTAGGTCAGGGAAGAAAGT,3.33,4.18,1.07,3.2,0.0984,4.04,2.84,2.74,0.859,2.05
